Only a selection was taken, and hits are over-represented in it overall.
Pf Dd2 growth: qHTS Primary assay for Inhibitors of Plasmodium falciparum Dd2 growth in vitro; P. falciparum Dd2 growth, SYBR Green, 72 h; Potency, µM (series often up to 28.9 µM), most hits filed as inhibitors; actives 4.3% (n = 120,000); AID 1347417, 2020; active = well fitted inhibition curve with a large enough effect; note: nearly all actives have a fitted effect of over 65% in size
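Readout: SYBR Green fluorescence, 485 nm excitation, 535 nm emission, after ~16 h lysis at 37C. Before that, Dd2-infected red cells (2.5% hematocrit) grew 72 h with compound, 29 uM top final concentration.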
Of the large screens only hits and unclear results are named; the others gave an inactive call.

CC(C)(C)CN1CCC2(CC1)CN[S+](=O)([O-])c1cccnc1O2	Pf Dd2 growth 8.91µM
CC(C)CN(CC(C)C)c1nnc(NC(=O)Nc2cccc(C(F)(F)F)c2)s1	Pf Dd2 growth 11.2µM
Cc1cc(F)ccc1OC1CN(CC2CCCCC2)C1	Pf Dd2 growth 8.91µM
Cn1cccc1C(=O)N1CCC(c2[nH]ncc2Cc2ccccc2)CC1	none
Cn1c(COc2cccc(CN3CCCC3)c2Cl)nnc1C1CC(N)C1 (stereo not given)	none
CCOC(=O)C1CCN(C(=O)c2ccc3c(c2)sc2nc(-c4ccc(OCC)cc4)cn23)CC1	Pf Dd2 growth 8.9µM
Cc1ccc(NC(=O)C2CC(=O)N(c3n[nH]c4ccccc34)C2)nc1 (stereo not given)	none
COc1cccc(CN2CCCOCCNC(=O)CC2)c1OC	none
COCCCNc1ccc(C(=O)N2CCC(CN3CCCC3=O)CC2)cn1	none
O=C(Cn1ncc2c3ccccc3n(Cc3cccc(Cl)c3)c2c1=O)NCCCc1ccccc1	none
Cc1ccc(-n2nc(C)c([C@@H]3C=C[C@@H](NC(=O)NC4CCCCC4)C3)c2C)cc1Cl	none
O=C(Cn1nc2n(c1=O)CCCCC2)NCc1ccccc1Br	none
CCCN1CCN(CCCNC(=O)c2ccc3c(c2)sc2nc(-c4ccc(OC)cc4)cn23)CC1	Pf Dd2 growth 1µM
CN(Cc1ccc(-c2ccccc2)cc1)Cc1cccc(F)c1	none
CS(=O)(=O)N(C1CCOCC1)C1CN(C(=O)Nc2ccccc2)C1	none
O=C(Cc1ccc2c(c1)OCO2)N(Cc1ccncc1)Cc1cccc(OCCc2ccc(F)cc2)c1	Pf Dd2 growth 11µM
COCc1ccc(C(=O)NCC2COc3cc(OC)ccc3C2)o1 (stereo not given)	none
CCn1nc(CC(C)C)cc1C(=O)N1CCC2(CC1)CNC(=O)O2	none
Cn1nc(C(=O)N2CCOCCNC(=O)CC2)c2ccccc21	none
CCOc1ccc(-c2cc3nc(C4CCN(C(=O)OC(C)(C)C)CC4)c(C(=O)Nc4cc(OC)ccc4OC)cn3n2)cc1	Pf Dd2 growth 3.98µM
CNC(=O)[C@@H](Cc1ccccc1)N1CCC[C@H]1C(=O)N1CCCCC1	none
COc1cccc(-c2cc(C3CCN(C(=O)Nc4ccccc4OC)CC3)[nH]n2)c1	none
COc1ccc(C(=O)N2CCC(C(=O)Nc3ccc(OC)cc3OC)CC2)cc1	none
Cc1ccc(N2CCC(NC(=O)c3ccccc3C)C2=O)cc1 (stereo not given)	none
COc1ccc(CC(=O)N2C[C@@H](C(=O)O)[C@H](c3ccccc3)C2)c(OC)c1	none
O=C(CCS(=O)(=O)c1cc(Br)cc2c1N(C(=O)C1CC1)CC2)N1CCN(c2cccc(C(F)(F)F)c2)CC1	Pf Dd2 growth 10µM
O=C(Nc1ccc(Br)c(F)c1)c1cnc(-c2ccccc2)nc1-c1ccncc1	none
CCCCNC(=O)C1CCN(C(=O)c2ncn3c2COC(c2ccccc2)C3)CC1 (stereo not given)	none
Cc1cc(Oc2c(C(F)(F)F)oc3c(CN4CCC(C)CC4)c(O)ccc3c2=O)cc(C)c1Cl	Pf Dd2 growth 0.447µM
CCCNC(=O)O[C@@H]1CC[C@]2(C)C(CC[C@@H](O)[C@H]2CC(=O)NCc2ccc(F)cc2)[C@]1(C)CO (stereo not given in full)	none
O=C(Nc1ccc(C(F)(F)F)cc1)C1CCC(CNS(=O)(=O)c2cccc3nsnc23)CC1 (stereo not given)	Pf Dd2 growth 2.8µM
COc1ccccc1NC(=O)N1C[C@@H](F)C[C@H]1C(=O)N1CCc2ccccc2C1	Pf Dd2 growth 8.9µM
Cc1ccc(N2CCC3(CCCN3Cc3ccc(C4CCCO4)s3)CC2)nn1 (stereo not given)	none
Cc1ccc(N(CC(=O)NCc2ccc(F)cc2)S(=O)(=O)c2c(C)nn(C)c2C)cc1	none
CCC1(N2CCN(S(=O)(=O)c3cc(F)cc(F)c3)CC2)CCN(S(C)(=O)=O)C1 (stereo not given)	none
CN1C(=O)CCC2(CNC(=O)c3nccn3C)CCC=C12 (stereo not given)	none
COC(=O)c1ccccc1NC(=O)Cc1noc2ccc(C)cc12	none
Cc1nnc(-c2cc(C(=O)NCCc3ccccc3)ccn2)n1Cc1cccnc1	none
O=C(Nc1ccc2nc(SCC(=O)N3CCCC3)sc2c1)c1ccccc1	none
CCOC(=O)c1ccc(NC(=O)Cc2noc3ccc(C)cc23)cc1	none
COc1ccc(C(C)NC(=O)c2noc(-c3ccc[nH]c3=O)n2)cc1OC (stereo not given)	none
CC[C@@]1(O)CCN(C(=O)c2cccnc2N(C)C2CCCCC2)C[C@H]1O	none
CC(=O)N1C[C@@H](CN(C)C)[C@H](NS(=O)(=O)c2cccc(C#N)c2)C1	none
CCCc1cc(=O)oc2c3c(ccc12)OCN(Cc1ccccc1OC)C3	Pf Dd2 growth 3.2µM
COc1ccc(CNC(=O)N2CC[C@@](O)(C3CCC3)[C@H](C)C2)cc1	none
O=C(NCCc1ccccn1)c1ccc(-c2nnc3ccc(NC(=O)C4CCC4)cn23)cc1	Pf Dd2 growth 0.56µM
O=C(C[C@@H]1O[C@H](CNS(=O)(=O)c2ccc(Cl)cc2)[C@@H](O)C1O)N1CCN(c2ccccc2)CC1 (stereo not given in full)	none
O=C(c1ccno1)N1C[C@@H]2OCC(=O)N(Cc3ccccn3)[C@@H]2C1	none
Cc1ccccc1Nc1c(-c2ccsc2)nc2c(C)cccn12	none
CC[C@H]1CN(S(=O)(=O)c2c(C)noc2C)CC[C@H]1CC(=O)NCc1ccco1	none
NC(=O)NCC(=O)N1CCC2(CCCN(CCCc3ccccc3)C2)C1 (stereo not given)	none
CC(C)c1ccc(CC(=O)N2CCCc3ncc(C(=O)NCCN4CCCC4)cc32)cc1	none
Cc1ccc(-c2cc3c(=O)n(CCNC(=O)Cc4ccccc4Cl)ccn3n2)c(C)c1	none
Cc1n[nH]c(C)c1C(NC(=O)c1c(C)nc2ccc(Cl)cn12)C(=O)O (stereo not given)	none
CN(Cc1cccnc1)C1CN(C(=O)c2cnn(C)c2)C1	none
Cn1cc(C(=O)NCC2CN(C(=O)Cc3cccc(Oc4ccccc4)c3)CC23CN(c2ccccc2)C3)cn1 (stereo not given)	none
COCC(=O)N(C1CCOCC1)C1CCN(S(=O)(=O)c2cccnc2)CC1	none
O=C(C1CC1)N1CCCN(C(=O)C2(c3ccccc3)CC2)c2ccccc21	none
Cc1ccc2oc(-c3ccc(NC(=O)c4cccc(F)c4)c(C)c3)nc2c1	none
CCOCC(=O)Nc1ccc2ncnc(N3CCCCC3)c2c1	none
CCOc1ccc(C(=O)N2CCC(Cc3nc(-c4ccc(OC)cc4)no3)CC2)cc1OCC	Pf Dd2 growth 8.9µM
COc1cccc(CC(=O)N2CCc3nn(Cc4ccccc4)c(=O)n3CC2)c1	none
CC(C)n1cc(-c2cc(C(=O)N(C)Cc3cccnc3)c3cc(F)ccc3n2)cn1	none
O=C(c1cnccn1)N1CCC(N2CC3CC(C2)[C@H]2CCCC(=O)N2C3)CC1 (stereo not given in full)	none
Cn1nc(C(=O)N2CCc3nn(CC4CC4)c(=O)n3CC2)c2ccccc21	none
NC(=O)[C@@H](Cc1ccccc1)NC(=O)C1=C[C@@H](NC(=O)c2ccc(F)c(Cl)c2)[C@@H](O)[C@H](O)C1	none
O=C(Nc1ccc(-c2cc(C(F)(F)F)nn2-c2ccccc2)cc1)c1cccc(F)c1	Pf Dd2 growth 11.2µM
COc1cccc(-c2[nH]cnc2-c2ccccc2)c1OCCCn1ccnc1	Pf Dd2 growth 3.2µM
FC(F)(F)c1cccc(C2=NOC3(CCN(Cc4ccccc4)CC3)C2)c1	none
O=C(CCc1ccc(=O)[nH]n1)N[C@@H]1COCC[C@H]1Oc1ccccn1	none
O=C(Cn1ccn2nc(-c3ccccc3)c(CO)c2c1=O)Nc1cccc(C(F)(F)F)c1	none
CO[C@H]1C(=O)N(C2CCN(C(=O)c3cccc4[nH]ccc34)CC2)[C@H]1c1ccncc1	none
O=C1CCCN1CCCN1C(=O)[C@@H]2C[C@@H](O)CN2C2(CN(CC3CC3)C2)C1=O	none
CC(C)(C)CN[C@@H](Cn1ccc(=O)[nH]c1=O)C(=O)O	none
Cc1ccc(C(=O)c2cn(Cc3ccccc3F)c3cc4c(cc3c2=O)OCCO4)cc1	none
